Test results as given in PubChem BioAssay (NCI).
This is part of a sample that, as a whole, favours compounds with a hit. Of some 79,000 tested, about 15% had one in any assay. Unmarked numbers belong to inactive results. Calls of active or inactive are those of the source. No stated cut-off is given here; in the data, active means growth inhibition above about 70%; inactive means the rest.

Assay: NCI Yeast Anticancer Drug Screen. Data for the mgt1 strain (AID 153)
Conditions: S. cerevisiae mgt1 mutant growth inhibition, stronger effect = higher value
Protocol: Growth inhibition of yeast strains with defined genetic alterations is measured as a screen for potential anti-cancer activity. Selected strains with alterations in DNA damage repair or cell cycle control were exposed to compounds and growth inhibition was measured relative to vehicle treated controls. The strain used in this assay is mgt1

| SMILES | growth inhibition (at 1.2 µM) | growth inhibition (at 3.7 µM) | growth inhibition (at 11.0 µM) | growth inhibition (at 33.0 µM) | growth inhibition (at 100.0 µM) |
| --- | --- | --- | --- | --- | --- |
| O=C(c1cc(=O)c2ccc(O)cc2o1)c1ccc(Cl)cc1Cl | -9% | -18% | 21% | 89% (active) | 90% (active) |
| CC1(c2ccccc2)O[C@@H]2C[C@H]3[C@@H]4CCC5=CC(=O)C=C[C@]5(C)[C@@]4(F)[C@@H](O)C[C@]3(C)[C@]2(C(=O)CO)O1 (stereo not given in full) | -2% | -5% | -5% | 53% | 98% (active) |
| COc1ccc(C(C)c2cc3c(cc2OCC(C)=O)OCO3)cc1 (stereo not given) | -3% | -2% | -4% | -7% | 42% |
| Cc1ccc([N+](=O)[O-])c2c(NCCC[N+](C)(C)[O-])c3ccccc3nc12 | -2% | 0% | -6% | 5% | 1% |
| CC1CCC(C2=CSC3CCCCC3N2)CC1 (stereo not given) | -1% | 4% | 9% | 32% | 91% (active) |
| O=C(Nn1c(-c2ccccc2)nc2ccccc2c1=O)c1ccc(CS)cc1 | -9% | -19% | -17% | 23% | 97% (active) |
| O=C(O)c1ccccc1C(=O)OC1CCc2ccccc2C1 (stereo not given) | -4% | -6% | -10% | -1% | 5% |
| NC(=O)NC1C(c2ccccc2)=C1c1ccccc1 | 0% | -2% | 0% | -3% | 19% |
